Where a name gives a salt, the structure may show the parent alone. ± gives the standard deviation of the averaged measurements.
The molecules below were run on mESC LDLR-Dup GFP reporter (SpCas9 MH-deletion repair) (assay: fraction of GFP+ cells relative to DMSO control (fold change); higher = more MH-deletion repair to in-frame LDLR (or more editing)). Conditions: 2 µM; 7 days post-transfection.
With `O=c1[nH]nc2c3c(cccc13)N=C(CN1Cc3ccccc3C1)N2` the “fraction of GFP+ cells” value was 0.38 ± 0.041. With `O=C(NCc1cccc(O)c1)Nc1nc(-c2ccncc2)cs1` the “fraction of GFP+ cells” value was 1.11 ± 0.49. For `CCCC(CCC)C(=O)O` [Valproic acid sodium salt (Sodium valproate)], the “fraction of GFP+ cells” value was 0.849 ± 0.18. `CC(C)(O)C1CCC(C)(C2C(O)CC3(C)C4CC(O)C5C(C)(C)C(O)CCC56CC46CCC23C)O1` (centres undefined) [Cyclogalegenol] was tested, and the “fraction of GFP+ cells” value was 0.875 ± 0.24. `O=c1nc(N2CCOCC2)oc2c(-c3cccc4c3sc3ccccc34)cccc12` was tested, and the “fraction of GFP+ cells” value was 0.761 ± 0.24. In the case of `C[C@H](NC(=O)CCc1nc2ccccc2c(=O)[nH]1)c1ccccc1`, the “fraction of GFP+ cells” value is reported as 0.781 ± 0.051. For `NC(=O)c1ccc(I)c([N+](=O)[O-])c1` [Iniparib (BSI-201)], the “fraction of GFP+ cells” value was 1.03 ± 0.039. `COc1c(O)cc(O)c2c(=O)cc(-c3ccccc3)oc12` [Wogonin] was tested, and the “fraction of GFP+ cells” value was 0.728 ± 0.15. For `NC(=O)c1nc(F)cnc1O` [Favipiravir (T-705)], the “fraction of GFP+ cells” value was 0.826 ± 0.25. With `NC(=O)c1cc(F)cc2c1C(=O)N(C1CCN(C3CCC(F)(F)CC3)CC1)C2` the “fraction of GFP+ cells” value was 0.792 ± 0.12. With `O=c1c(O)c(-c2ccc(O)c(O)c2)oc2cc(O)cc(O)c12` [Quercetin] the “fraction of GFP+ cells” value was 1.4 ± 0.93. In the case of `NCCOc1cc(C(=O)Nc2cc(OCCN)c3ccccc3n2)nc(C(=O)Nc2cc(OCCN)c3ccccc3n2)c1` [Pyridostatin Trifluoroacetate Salt], the “fraction of GFP+ cells” value is reported as 0.824. With `Cc1cc(O)c2c(c1)C(=O)c1cc(O)cc(O)c1C2=O` [Emodin] the “fraction of GFP+ cells” value was 1.12 ± 0.16. For `O=C(NCc1ccccc1)c1csc(Nc2ccncn2)n1` [Thiazovivin], the “fraction of GFP+ cells” value was 0.987 ± 0.18. For `O=C(CCCCCCNC(=O)c1cnc(N(c2ccccc2)c2ccccc2Cl)nc1)NO` [Citarinostat (ACY-241)], the “fraction of GFP+ cells” value was 0.902 ± 0.074. For `CC1=C(C(=O)Nc2cc3cn[nH]c3cc2F)C(c2ccc(C(F)(F)F)cc2)CC(=O)N1` (centres undefined), the “fraction of GFP+ cells” value was 1.27 ± 0.48. In the case of `CN(C)/N=N/c1[nH]cnc1C(N)=O` [Dacarbazine], the “fraction of GFP+ cells” value is reported as 1.01 ± 0.49. For `Nc1ccn(C[C@@H](CO)OCP(=O)(O)O)c(=O)n1` [Cidofovir], the “fraction of GFP+ cells” value was 1.02 ± 0.1. For `O=C(Nc1ccccc1-c1cn2c(CN3CCNCC3)csc2n1)c1cnc2ccccc2n1`, the “fraction of GFP+ cells” value was 1.19 ± 0.68. `Nc1[nH]cnc2ncnc1-2` [Adenine sulfate] was tested, and the “fraction of GFP+ cells” value was 1.1 ± 0.025. In the case of `CN(Cc1cnc2nc(N)nc(N)c2n1)c1ccc(C(=O)N[C@@H](CCC(=O)O)C(=O)O)cc1` [Methotrexate], the “fraction of GFP+ cells” value is reported as 1.53 ± 0.28. In the case of `O=C1CCc2c(ccc3ccccc23)O1` [Splitomicin], the “fraction of GFP+ cells” value is reported as 0.636 ± 0.11. With `CN1CCc2c(c3ccccc3n2Cc2ccc(C(=O)NO)cc2)C1` [Tubastatin A HCl] the “fraction of GFP+ cells” value was 0.623 ± 0.15. In the case of `COc1cc2c(c(OC)c1OC)-c1c(cc3c(c1OC)OCO3)CC(C)C(C)C2` (centres undefined) [Schisandrin B (Sch B)], the “fraction of GFP+ cells” value is reported as 1.02 ± 0.2. With `Cc1cn([C@H]2C[C@H](N=[N+]=[N-])[C@@H](CO)O2)c(=O)[nH]c1=O` [Zidovudine] the “fraction of GFP+ cells” value was 1.09 ± 0.18. `N=C(NOCC(O)CN1CCCCC1)c1cccnc1` (centres undefined) was tested, and the “fraction of GFP+ cells” value was 0.805 ± 0.12. With `Nc1nc(F)nc2c1ncn2[C@@H]1O[C@H](CO)[C@@H](O)[C@@H]1O` [Fludarabine] the “fraction of GFP+ cells” value was 0.867 ± 0.35. `CS(=O)(=O)OCCCCOS(C)(=O)=O` [Busulfan] was tested, and the “fraction of GFP+ cells” value was 1.36 ± 0.93. `C[C@H]1COc2c(N3CCN(C)CC3)c(F)cc3c(=O)c(C(=O)O)cn1c23` [Levofloxacin hydrate] was tested, and the “fraction of GFP+ cells” value was 0.935 ± 0.12. For `N#CSc1cc(SC#N)c(N)nc1N`, the “fraction of GFP+ cells” value was 1.23 ± 0.14. For `COc1ccc(Cn2ccc3ccc(C(=O)NO)cc32)cc1`, the “fraction of GFP+ cells” value was 0.5 ± 0.072. For `N#Cc1ccc2ncnc(NCCc3ccccc3)c2c1` [Senexin A], the “fraction of GFP+ cells” value was 0.863 ± 0.11. `CCc1c(Cl)c(O)c(Cl)c(O)c1C(=O)O[C@H]1[C@H](O)[C@H](OC)[C@H](OC/C2=C\C=C\C[C@H](O)/C(C)=C/[C@H](CC)[C@@H](O[C@@H]3OC(C)(C)[C@@H](OC(=O)C(C)C)[C@H](O)[C@@H]3O)/C(C)=C/C(C)=C/C[C@@H]([C@@H](C)O)OC2=O)O[C@@H]1C` [Fidaxomicin] was tested, and the “fraction of GFP+ cells” value was 2.81 ± 0.44. With `CCOC(=O)Nc1ccc(NCc2ccc(F)cc2)nc1N` [Flupirtine maleate] the “fraction of GFP+ cells” value was 0.989 ± 0.52. With `O=C(CCCCCCC(=O)Nc1ccc([C@H]2O[C@@H](CSc3nc(-c4ccccc4)c(-c4ccccc4)o3)C[C@@H](c3ccc(CO)cc3)O2)cc1)NO` [Tubacin] the “fraction of GFP+ cells” value was 0.972 ± 0.16. In the case of `NC1CCN(c2c(F)cc3c(=O)c(C(=O)O)cn(C4CC4)c3c2Cl)C1` (centres undefined) [Clinafloxacin], the “fraction of GFP+ cells” value is reported as 0.685 ± 0.25. For `Nc1nc2n[nH]nc2c(=O)[nH]1` [Azaguanine-8], the “fraction of GFP+ cells” value was 1.43 ± 0.23. For `CN(C)CCNC(=O)c1cccn2c(=O)c3cc4ccccc4cc3nc12`, the “fraction of GFP+ cells” value was 1.06 ± 0.28. `CC(=O)c1cc([N+](=O)[O-])c(Sc2ccc(F)cc2F)s1` was tested, and the “fraction of GFP+ cells” value was 0.785 ± 0.22.
